TDP1 cell CPT – DT40-hTDP1 cell growth loss with CPT; chicken DT40 Tdp1-/-;hTDP1 cells + 20 nM CPT, ATP luminescence, 48 h; Potency, µM (top dose mostly 46.2 µM), without a hit: at the top dose activity change, negative = growth inhibition, usual class: inhibitors; hit rate 12% among 420,000; AID 686979; also: nearly all actives have a fitted effect of over 55% in size
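Chicken DT40 Tdp1-/- cells stably complemented with human TDP1 were seeded at 400 cells/well in medium containing 20 nM camptothecin, exposed to pin-transferred compounds, and grown at 37 °C for at least 48 hr. Viability was read as ATP luminescence.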
ELG1 DNA repair – ELG1-dependent DNA repair inhibition | HEK293T ELG1-luciferase reporter, luminescence, 16 h; DNA damage induced by 5-fluorouridine | Potency, µM (series often up to 46.1 µM), for the others: top-dose activity change, negative = inhibition, actives largely listed as inhibitors | hit rate 2.3% among 330,000; also: nearly all actives have a fitted effect of over 55% in size
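Cells (2,000 per well) received 5-fluorouridine plus test compound or DMSO and were incubated 16 hr at 37 °C, 5% CO2. Luciferase activity was read by luminescence 30 min after ONE-Glo addition; signal suppression marked inhibition of damage-induced ELG1 function.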
DT40 TDP1 no CPT – qHTS for Inhibitors of human tyrosyl-DNA phosphodiesterase 1 (TDP1): qHTS in cells in absence of CPT | DT40 Tdp1-/- hTDP1 cells, no CPT, ATP luminescence, 48 h | Potency, µM (top dose mostly 46.2 µM), for inactives: top-dose activity change, negative = growth inhibition, hits mostly inhibitors | hit rate 15% among 420,000 | AID 686978, 2013; also: nearly all actives have a fitted effect of over 55% in size
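DT40 Tdp1-/-;hTDP1 cells, no CPT (DMSO vehicle only), 400 cells/well; compounds pin-transferred; ≥48 hr, 37 °C; CellTiter-Glo 30 min RT dark, luminescence read.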
RORgamma inh – ROR gamma (mouse) transcription inhibition | P51450 | Drosophila S2 Gal4-RORgamma UAS-luciferase reporter, 20 h | Potency, µM (series often up to 53.6 µM), without a hit: top-dose activity change, negative = inhibition, usual class: inhibitors | hit rate 5.4% among 310,000 | AID 2551; also: nearly all actives have a fitted effect of over 60% in size
Target sequence (P51450 whole entry, looked up, the tested form may be a part): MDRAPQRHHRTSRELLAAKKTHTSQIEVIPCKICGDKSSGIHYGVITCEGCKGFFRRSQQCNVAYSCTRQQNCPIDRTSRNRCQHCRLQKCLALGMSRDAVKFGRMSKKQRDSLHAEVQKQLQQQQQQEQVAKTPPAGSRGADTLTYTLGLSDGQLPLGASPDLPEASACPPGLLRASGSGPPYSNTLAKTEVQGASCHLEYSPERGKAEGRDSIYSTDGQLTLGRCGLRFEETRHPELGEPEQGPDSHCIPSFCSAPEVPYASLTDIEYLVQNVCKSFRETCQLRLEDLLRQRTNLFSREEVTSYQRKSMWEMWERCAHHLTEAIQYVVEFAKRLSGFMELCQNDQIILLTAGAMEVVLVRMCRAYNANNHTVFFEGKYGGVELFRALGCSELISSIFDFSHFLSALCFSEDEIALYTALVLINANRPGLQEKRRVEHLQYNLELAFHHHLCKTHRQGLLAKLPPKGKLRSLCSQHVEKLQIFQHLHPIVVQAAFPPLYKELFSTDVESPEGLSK
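Luciferase reporter read in Schneider cells carrying Gal4-RORγ (mouse) and UAS-Photinus luciferase; cells given compound 1 h before 700 uM copper sulfate induction, then incubated 20 h at ambient temperature.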
ALOX12 inh – inhibitors of human 12S-lipoxygenase ALOX12; hit rate 1.1% among 580,000; Potency, µM (top dose mostly 108 µM), for inactives: at the top dose activity change, negative = inhibition, hits mostly inhibitors; P18054; purified 12hLO, xylenol orange hydroperoxide absorbance
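Purified human 12hLO (150 nM final) in 25 mM Hepes, 0.01% Triton X-100, pH 7.0 was preincubated 15 min at room temperature with compound. Then 40 uM arachidonic acid was added, 30 min. Hydroperoxide was read by Fe-XO absorbance ratio 573/405 nm.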
VP16 counter – counter-screen for ROR gamma inhibitors: Gal4-VP16 reporter; hit rate 3.5% among 310,000; Drosophila S2 Gal4-VP16 UAS-luciferase, luminescence, 20 h; Potency, µM (highest dose often 53.6 µM), without a hit: at the highest dose activity, negative = inhibition, hits mostly inhibitors; AID 2546;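 also: Gal4-VP16 expression switched on by copper sulfate through the metallothionein promoter; nearly all actives have a fitted effect of over 50% in size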
* marks the source's active call; other numbers are inactive results; u = inconclusive; x = no result shown; ! = not confirmed by another sample; [ ] = remark or other dose. A selection: hits, their analogues and other compounds. The true share with any hit is near 15%. Calls follow the shape of the dose curve; as a rule, active = well fitted curve in the direction sought with a large enough effect; inconclusive = small, poorly fitted or top-dose-only effect, or another doubt; inactive = no such curve, though single readings can be large; an effect the other way counts as inactive or inconclusive. % is scaled to controls: 0 for no effect and ±100 for the full control effect; potency is read from the fitted curve at half-maximal effect.

SMILES	TDP1 cell CPT	ELG1 DNA repair	DT40 TDP1 no CPT	RORgamma inh	ALOX12 inh	VP16 counter
O=C(NCc1ccccc1)N1CCc2c(sc3c2CCCC3)C1c1ccccc1 (stereo unspecified)	u	x	16µM*	x	-9%	x
O=S(=O)(c1ccccc1)N1Cc2ccccc2-n2nncc2C1	u	x	21µM*	x	6%	x
Nc1c(C(=O)NCCN2CCOCC2)c2nc3ccccc3nc2n1Cc1ccccc1	u	u	23µM*	-1%	u	-13%
Cc1cccc(CCNCc2cc3cccc(C)c3[nH]c2=O)c1	8.2µM*	5%	13µM*	u	0%	7.9µM*
COc1ccccc1-n1c(/C=C/c2ccc(O)cc2)nc2ccccc2c1=O	u	u	u	23%	0%	-9%
CC(=O)OC1C(O)C2=C3C4(C)C1C(C)(C)C(=O)CC4C3(O)C(OC(C)=O)C1(CC1C)C2=O (stereo unspecified)	5.8µM*	x	7.3µM*	x	-27%	x
COc1cc(CNCCc2c[nH]c3ccccc23)cc(OC)c1OC	u	x	u	x	-4%	x
O=C(c1cccs1)C1CCCN(Cc2nc(-c3ccccn3)no2)C1 (stereo unspecified)	x	x	x	x	52%	x
Cc1ccnn1CC(=O)N1C[C@@H](c2ccc3c(c2)OCO3)[C@@H]2[C@H]1C1CCN2CC1	x	x	x	x	10%	x
CCCCCSc1cc(OC)c(CCN(C)C)cc1OC	u	8%	u	7%	11%	-5%
Cc1[nH]c2c(C(C)C)cccc2c1CCN	x	x	x	x	-59%	x
CCC(=O)N1[C@H]2CC[C@@H]1c1cnc(-c3ccccc3)nc1C2	x	x	x	x	17%	x
C=C[C@H]1CN2CC[C@H]1C[C@@H]2CNC(=O)N1CCOCC1	x	x	x	x	40%[176 µM]	x
CC(C)(C)CC(C)(C)c1ccc(O)cc1	14µM*	x	22µM*	-27%	u	u
CC12CCC3C(CCC4=CC(=O)CCC43C)C1CCC2=O (stereo unspecified)	x	x	x	x	-28%	x
COc1ccc(/C=C/c2cc(O)cc(O)c2)cc1	2.6µM*	x	4.6µM*	1.4µM*	x	3.5µM*
Cc1[nH]c2ccccc2c1CCCNC1CCCCC1	u	-2%	18µM*	-23%	-13%	u
CC(C)[C@@]1(NC(=O)[C@@H]2C[C@H]3c4cccc5[nH]cc(c45)C[C@@H]3N(C)C2)O[C@]2(O)[C@H]3CCCN3C(=O)[C@H](Cc3ccccc3)N2C1=O	x	x	x	22%[16.9 µM]	x	-1%[17 µM]
CCOC(=O)[C@]12Cc3cc(Cl)ccc3[C@H]1N(C1CCCCC1)C(=O)c1ccccc12	2.3µM*	x	2.3µM*	x	x	x
CCN1CCN(c2cc(N3CCCC3)c(F)cc2[N+](=O)[O-])CC1	u	0%	16µM*	-8%	u	2%
O=C(NCCc1ccc(Cl)cc1)C(=O)NCC(c1cccs1)S(=O)(=O)c1cccs1 (stereo unspecified)	u	x	13µM*	x	-10%	x
NC[C@H](CS(=O)(=O)O)c1ccc(Cl)cc1	22%	x	-1%	-1%	0%	-16%
COC(=O)C1=C(c2ccc(F)cc2F)C[C@@H]2CC[C@H]1N2C(=O)N1CCCC1	u	4%	8.2µM*	x	-3%	x
CCOc1ccc(C(=O)N2CCC3(CC2)NCc2ccccc2-n2ccnc23)cc1	x	x	x	x	20%	x
CCOC(=O)Cc1csc(NC(=O)c2c(O)c3ccccc3n(CCC(C)C)c2=O)n1	4.1µM*	u	4.6µM*	-8%	7%	-2%
Cc1cc(N(CCCl)CCCl)ccc1/C=N/N=C(\N)c1cnccn1	7.3µM*	x	12µM*	x	u	x

Screens from PubChem BioAssay.
